# Data as given in PubChem BioAssay.
# System: Chordin-like protein 2 (CHRDL2)
# Experiment: compounds binding chordin-like 2 – biochemical, small-molecule microarray, 635 nm fluorescence, primary screen (AID 1126);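 further: printed compound slides probed with Chrdl2 protein at 4 µg/mL for 1 h at 4 C; score merges 667 nm emission intensity with signal to noise over three replicate slides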
# Settings: fluorescence 635 nm, higher = more signal
row,SMILES,composite z-score
1,COC(=O)C[C@H]1O[C@@H](CCc2ccccc2)[C@@H](C)[C@@H]1[Si](C)(C)c1ccc(OC)cc1,0.323
2,CC(=CC1CCCCC1)[C@@H](NC(=O)c1cccnc1)c1ccc(-c2ccccc2)cc1,-0.531
3,[N-]=[N+]=Nc1ccccc1C[C@]1(C(=O)NCC(O)CO)N=C(c2ccc(OCCCO)cc2)O[C@H]1c1ccccc1 (stereo partly drawn),-1.5
4,COCC(=C=CC[C@H](O)c1cccc(OCCO)c1)CCO,0.247
5,COC(=O)[C@H](Cc1ccccc1)N[C@H](/C=C/C1CC1)[C@@H](O)Cc1ccccc1,-0.318
6,C=CCOC(=O)[C@H]1[C@@H]2C(=O)O[C@@H](c3ccccc3)[C@@H](c3ccccc3)N2[C@@H](c2ccc(OCCOC(=O)[C@@H]3C[C@@H]4C(=O)N5CCC[C@H]5C(=O)N4[C@@H]3c3cccc(OCCO)c3)cc2)[C@]12C(=O)Nc1ccc(I)cc12,1.18
7,COCC(=C=CC[C@@H](O)c1ccc(OCCO)cc1)C[C@@H](O)c1ccccn1,0.141
8,COc1ccc([Si](C)(C)[C@@H]2[C@@H](CCO)O[C@]3(C(=O)N(Cc4cccc(N5CCOC5=O)c4)c4ccccc43)[C@H]2C)cc1,-0.0408
9,[N-]=[N+]=Nc1ccccc1[C@H]1OC(c2ccc(OCCCO)cc2)=N[C@@]1(Cc1ccccc1)C(=O)N1CCOCC1,0.311
10,CN1C(=O)C2C=CC(C(O)C=Cc3ccc([N+](=O)[O-])cc3)N(Nc3ccccc3)C2C1=O (stereo not drawn),0.674
11,C#CCOc1ccc(C[C@@H](C(=O)OC)N(CC#C)[C@@H](/C=C/C2CC2)[C@H](O)Cc2ccccc2)cc1,0.212
12,O=C(NCc1ccccc1)[C@@H]1c2ccccc2C(=O)N(C2Cc3ccccc3C2)[C@H]1c1ccc(CO)cc1,-0.357
13,COC(=O)c1c2oc(c1C(=O)OC)C(=O)NC1(CCCCC1)c1cn(nn1)C[C@H](Cc1ccccc1)NC(=O)N[C@H](CO)CC2,0.296
14,CCCCCCc1nc(-c2ccc(-c3ccc(Cl)c(Cl)c3)o2)cc2c1[Si](C(C)C)(C(C)C)O[C@H]2c1ccccc1,-0.517
15,COCCOC(=O)N1C(=O)[C@@]2(c3cc(C#CC4(O)CCCCCC4)ccc31)[C@H](C(=O)Nc1nc3ccccc3s1)[C@H]1C(=O)O[C@H](c3ccccc3)[C@H](c3ccccc3)N1[C@@H]2c1ccc(OCCO)cc1,0.637
16,COC(=O)[C@@]1(Cc2ccc(OC)cc2)[C@H]2c3cc(C(=O)N4CCCC4)n(CCCNc4ncc(C(F)(F)F)cc4Cl)c3C[C@H]2CN1C(=O)c1ccccc1,0.269
17,COC(=O)[C@@]1(Cc2ccc(OC)cc2)[C@H]2c3cc(C(=O)N4CCCC4)n(CCc4ccc(O)c(O)c4)c3C[C@H]2CN1C(=O)c1ccccc1,-0.237
18,Cc1c(NC(=O)/C(C#N)=C/c2cccc([N+](=O)[O-])c2)c(=O)n(-c2ccccc2)n1C,0.393
19,C[N+](C)(C)CCCC[C@@H]1NC(=O)[C@@H]2C[C@H](C(=O)NCCCCCCNC(=O)CS)[C@H](c3ccc(O)cc3)N2C1=O,-0.377
20,COC(=O)[C@@]1(Cc2ccccc2)[C@H]2c3cc(C(=O)N4CCCC4)n(Cc4ccc(O)c(OC)c4)c3C[C@H]2CN1C(=O)c1ccccc1,-1.62
21,O=C1O[C@@H](c2ccccc2)[C@@H](c2ccccc2)N2[C@@H](c3ccccc3OCCO)[C@]3(C(=O)Nc4ccccc43)[C@@H](C(=O)O)[C@H]12,-0.165
22,CCCNC(=O)[C@@H]1c2ccccc2C(=O)N(Cc2ccccc2OC)[C@H]1c1ccc(CO)cc1,-0.0218
23,CC[C@@H]1C=C(C(=O)O)[C@H](c2ccc(C)cc2)N1S(=O)(=O)c1ccc(C)cc1,-0.697
24,O=C1O[C@H](c2ccccc2)[C@H](c2ccccc2)N2[C@H]1[C@@H](C(=O)NC[C@H](O)c1ccccc1)[C@]1(C(=O)Nc3ccccc31)[C@H]2c1ccc(O)cc1,1.23
25,Cc1ccc(S[C@]2(C(=O)NCC(C)C)CC(=O)N(Cc3cc(C(F)(F)F)cc(C(F)(F)F)c3)[C@@H]2c2ccc(CO)cc2)cc1,-0.256
26,COCCOC(=O)N1C(=O)[C@@]2(c3cc(C#CC4=CCCCC4)ccc31)[C@H](c1ccc(OCCO)cc1)N1[C@H](c3ccccc3)[C@H](c3ccccc3)OC(=O)[C@H]1[C@@H]2C(=O)N1CCc2cc(OC)c(OC)cc2C1,0.839
27,COc1ccccc1CN1C(=O)c2ccccc2[C@@H](C(=O)NCc2ccccc2)[C@@H]1c1ccc(CO)cc1,-0.353
28,COCCOC(=O)N1C(=O)[C@@]2(c3ccccc31)[C@H](C(N)=O)[C@H]1C(=O)O[C@H](c3ccccc3)[C@H](c3ccccc3)N1[C@@H]2c1ccc(O)cc1,-0.169
